Source: PubChem BioAssay (National Center for Advancing Translational Sciences (NCATS))
An excerpt weighted towards active compounds, which were near 12% of everything screened.
JMJD2A Tudor inh – qHTS Assay for Inhibitors of JMJD2A-Tudor Domain; Lysine-specific demethylase 4A (Homo sapiens), O75164; AlphaScreen JMJD2A-Tudor / H3K4me3 peptide binding; Potency, µM (top dose mostly 114 µM), without a hit: at the highest dose activity change, negative = inhibition, most hits filed as inhibitors; 390,000 tested, 4.4% active; also: % is scaled to controls: 0 for no effect and ±100 for the full control effect; nearly all actives have a fitted effect of over 50% in size
BAZ2B inh – qHTS Assay for Inhibitors of BAZ2B | Potency, µM (highest dose often 114 µM), for inactives: at the highest dose activity change, negative = inhibition, actives largely listed as inhibitors | AlphaScreen BAZ2B-H3K14Ac peptide displacement | 360,000 tested, 4.4% active | AID 504333, 2011; also: % is scaled to controls: 0 for no effect and ±100 for the full control effect; nearly all actives have a fitted effect of over 60% in size
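Multi-concentration screen (max 110 uM) measuring displacement of acetylated histone H3 peptide from BAZ2B by AlphaScreen, using 50 nM protein, 50 nM peptide and 10 ug/mL streptavidin donor plus Ni-chelate acceptor beads.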
G9a inh – qHTS Assay for Inhibitors of Histone Lysine Methyltransferase G9a; Potency, µM (top dose mostly 102 µM), inactives show top-dose activity, negative = inhibition, usual class: inhibitors; Histone-lysine N-methyltransferase EHMT2 (Homo sapiens), Q96KQ7; 350,000 tested, 8.8% active; G9a H3K9 monomethylation, AlphaScreen, 2 h; also: % is scaled to controls: 0 for no effect and ±100 for the full control effect; nearly all actives have a fitted effect of over 75% in size
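Chemiluminescent proximity detection of H3K9 monomethylation, read after 10 min bead incubation in the dark. Reaction: 20 nM G9a, 500 nM biotin-H3K9 peptide, 20 uM SAM cofactor, 2 h, room temperature, following 15 min enzyme-compound preincubation.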
Sfp inh – qHTS Assay for Inhibitors of Bacillus subtilis Sfp phosphopantetheinyl transferase (PPTase) | Biochemical Sfp PPTase activity, qHTS | Potency, µM, for inactives: largest response in the series, negative = inhibition, most hits filed as inhibitors | 310,000 tested, 3.5% active;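 also: the enzyme is Sfp with the accession as filed and its product quenches rhodamine fluorescence; 0% = enzyme reaction without inhibitor and -100% = no enzyme wells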
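Step 1, compound plus 15 nM Sfp-PPTase, 15 min, room temperature. Step 2, add rhodamine-CoA (5 uM) and BHQ-2-YbbR (12.5 uM). Step 3, read 525/598 nm fluorescence at 0 and 30 min.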
HP1b binding inh – HTS for Inhibitors of HP1-beta Chromodomain Interactions with Methylated Histone Tails; AlphaScreen HP1-beta / biotin-H3K9me3 peptide binding; Potency, µM (highest dose often 114 µM), inactives show at the highest dose activity change, negative = inhibition, hits mostly inhibitors; 390,000 tested, 0.56% active; AID 540317, 2011; also: nearly all actives have a fitted effect of over 70% in size
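HP1-beta protein (50 nM final) preincubated 30 min at room temperature with biotinylated H3(1-18)K9me3 peptide (50 nM) in PBS pH 7.4, 0.01% Tween-20, then compound added for 30 min. AlphaScreen streptavidin donor/nickel chelate acceptor beads (10 ug/mL final), 30 min dark, luminescence read.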
L3MBTL1 block – qHTS Assay for the Inhibitors of L3MBTL1; 230,000 tested, 0.66% active; Potency, µM (series often up to 57.1 µM), for inactives: at the highest dose activity, negative = inhibition, most hits filed as inhibitors; AID 485360, 2010; Lethal(3)malignant brain tumor-like protein 1 (Homo sapiens), Q9Y468; AlphaScreen L3MBTL1–H3K9me1 peptide binding; also: % is scaled to controls: 0 for no effect and ±100 for the full control effect; nearly all actives have a fitted effect of over 60% in size
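First, the protein-peptide complex forms for 30 min at room temperature (L3MBTL1 50 nM, biotinylated H3K9me1 peptide 75 nM). Next, compounds are pin-transferred and incubated 30 min. Finally, AlphaScreen beads are added and read after 30 min.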
* = called active by the depositor; ? = inconclusive; nt = no result given; [ ] = dose if it differs, or a comment. Calls follow the shape of the dose curve; as a rule, active = well fitted curve in the direction sought with a large enough effect; inconclusive = small, poorly fitted or top-dose-only effect, or another doubt; inactive = no such curve, though single readings can be large; an effect the other way counts as inactive or inconclusive. Potency is read from the fitted curve at half-maximal effect.

SMILES	JMJD2A Tudor inh	BAZ2B inh	G9a inh	Sfp inh	HP1b binding inh	L3MBTL1 block
CSc1nsc(SC)c1NC(=O)OCc1ccccc1	-7%	0%	40µM*	-1%	33%	-11%
Fc1ccccc1CSc1nc2ccccc2[nH]1	-8%[11.4 µM]	-5%	50µM*	4%	-11%	nt
Cc1ccc(N2CC(C(=O)Nc3nnc(SCC(=O)NCC4CCCO4)s3)CC2=O)cc1 (configuration not stated)	-19%	-11%	?	5%	43%	nt
COc1ccc(-c2nc3scc(CCNS(=O)(=O)c4cccc(C(C)=O)c4)n3n2)cc1	-26%	-16%	-6%[59 µM]	nt	9%	nt
CCCNC(=O)C(=O)NCC(c1ccc2c(c1)OCO2)N1CCOCC1 (configuration not stated)	-29%	0%	10%[59 µM]	nt	23%	nt
CC1CCN(C(=S)Nc2ccc(F)cc2)CC1	-6%	2%	21%[59 µM]	0%	19%	4%
COC(=O)c1[nH]c(C)c(/C(O)=C2\C(=O)C(=O)N(CCN3CCOCC3)C2c2cccnc2)c1C (configuration not stated)	22µM*	-4%	?	0%	12%	0%[11.4 µM]
CSc1nsc(SCC(=O)Nc2ccccc2C(=O)O)n1	?	?	7.9µM*	-45%	36%	nt
Cc1ccccc1-n1nc2c(c1NC(=O)CCCl)CSC2	-6%	6%	6%[2.33 µM]	9%	22%	nt
COc1ccccc1NC(=O)c1c(NCc2ccc(C)o2)sc2c1CCC(C)C2 (configuration not stated)	?	-33%	8.9µM*	nt	-5%	nt
COc1cc([N+](=O)[O-])cc(/C=N/NC(=O)Cn2nccc2C)c1O	-33%[11.4 µM]	45µM*	4%	15%	-11%	nt
Cn1cc(/C=C2/SC(=O)N(CC(=O)Nc3ccc4c(c3)OCO4)C2=O)c2ccccc21	-1%	-1%	26%	0%	13%	2%
CSc1ncc(C(=O)Nc2ccc(C)c(Cl)c2)c(-c2ccccc2)n1	-18%	-1%	-3%[59 µM]	nt	39%	nt
Cc1cc2c(Nc3ccc(O)cc3)ncnc2s1	-13%	?	56µM*	1%	37%	-10%
CCC1CN(C(=O)Nc2ccccc2C(F)(F)F)c2ccccc2O1 (configuration not stated)	-32%	-31%	-49%[59 µM]	nt	24%	nt
O=C(NC(=S)NNC(=O)c1ccccc1F)c1cccnc1	16µM*	5%	8.9µM*	?	-15%	-10%
Cc1nc2nc(C)c(NS(=O)(=O)c3ccc(CC(C)C)cc3)c(=O)n2[nH]1	1%	12%	40µM*	21%	-4%	nt
Cc1ccc(C)c(NC(=O)Cn2nnc(C(=O)NCc3ccccc3Cl)c2N)c1	-25%	-2%	0%[59 µM]	nt	35%	nt
CSc1cc2c(s1)c1cnn(Cc3ccccc3F)c(=O)c1n2C	-13%	nt	nt	nt	nt	nt
CCOc1ccc(CNC(=O)C2CCN(S(=O)(=O)N3CCCCC3)CC2)cc1	-14%	-2%	1%[59 µM]	nt	5%	nt
COc1ccc(Cn2nnnc2C(C(C)C)N2CCN(c3ccccc3OC)CC2)cc1 (configuration not stated)	-19%	-13%	-37%[12.7 µM]	8%	26%	nt
O=C(NCc1ccccc1F)C1CCCN(C(=O)N2CCOc3ccccc32)C1 (configuration not stated)	-20%	0%	?	nt	1%	nt
CCC(=O)N1CCc2cc(S(=O)(=O)CCC(=O)N3CCN(c4cc(C)ccc4C)CC3)ccc21	-10%	nt	3%[59 µM]	nt	31%	nt
COc1ccccc1N1CCN(/N=C/c2cccc(O)c2)CC1	-33%	71µM*	-35%	12%	6%	-28%
CC(OC(=O)c1ccccc1C(=O)N(C)c1ccccc1)C(=O)Nc1ccc(C(N)=O)cc1 (configuration not stated)	-10%	10%	1%[0.501 µM]	nt	29%	6%
SMILES	JMJD2A Tudor inh	BAZ2B inh	G9a inh	Sfp inh	HP1b binding inh	L3MBTL1 block
COc1ccc(C2CC(=O)c3c(O)cc(O)cc3O2)c(CC=C(C)C)c1OC (configuration not stated)	-31%	nt	nt	nt	38%	nt
CCOc1ccc(NC(=O)Cn2ccn(-c3ccc(F)c(F)c3)c(=O)c2=O)cc1	-15%	-15%	3%[59 µM]	nt	16%	nt
CCCCCCCCCCCCCCCCCCOC[C@@H](O)COP(=O)([O-])OCC[N+](C)(C)C	nt	nt	nt	-1%	nt	nt
O=C(c1ccc(Cl)cc1)c1cnc(Nc2ccccc2Cl)s1	1%	-4%	nt	-20%	30%	11%
CC(C)NC(=O)CSc1nc(Cc2cccs2)nc2ccccc12	-31%	1%	25µM*	-3%	27%	1%
O=C1OC2(c3ccccc31)c1cc(I)c(O)c(I)c1Oc1c2cc(I)c(O)c1I	nt	10µM*	?	14µM*	nt	3.2µM*
COC(=O)c1sc(N2C(=O)c3oc4ccccc4c(=O)c3C2c2cccs2)nc1C (configuration not stated)	-4%	-4%	14µM*	-4%	21%	12%
COc1cccc(CNC(=O)CCc2c(C)nc3c(c(C)nn3-c3ccc(C)c(C)c3)c2C)c1	-12%	4%	-1%[59 µM]	nt	11%	nt
CCc1nnc(NS(=O)(=O)c2ccc(NC(=S)NC(=O)c3ccncc3)cc2)s1	?	?	50µM*	-3%	9%	nt
CC(CS(=O)(=O)c1ccc2c(c1)NC(=O)CS2)C(=O)NCc1ccccc1Cl (configuration not stated)	25µM*	14µM*	?	-1%	13µM*	nt
C[C@@H](NC(=O)[C@@H]1Cc2ccccc2CN1)C(=O)NCC1CCCO1 (some centres not stated)	14%	-17%	50µM*	3%	39%	nt
COc1ccc(C=C2c3ccccc3C(=O)c3ccccc32)c(OC)c1	nt	13µM*	28µM*	-5%	nt	?
COc1ncc2nc(-c3ccc(F)cc3)c(=O)n(CCC#N)c2n1	nt	nt	2%[12.7 µM]	4%	nt	nt
C/C(CC1CC(COCC(C)C)OC1=O)=N\Nc1nc(-c2ccccc2)cs1 (configuration not stated)	?	?	25µM*	?	-15%	-1%
COc1ccc2[nH]c(=O)c(CN(C(=O)c3cccc(Cl)c3)c3ccccc3OC)cc2c1	-12%	-10%	14µM*	nt	15%	nt
COC(=O)C1CCN(C(=O)c2ccc(OC3CCN(Cc4ccccn4)CC3)cc2)CC1	?	-1%	-38%	1%	30%	0%
Cc1c(C(=O)O)sc2ncnc(N3CCCCC3C)c12 (configuration not stated)	-2%	9%	0%[12.7 µM]	1%	25%	3%[11.4 µM]
